Source: article PMC5540273 (PLoS ONE, 2017)

Columns and labels:
Conditions in all cases: concentration: 1 μM, replicates: in singlicate; n = 1
TLK2 = tested on: TLK2
TNIK = tested on: TNIK
TNK1 = tested on: TNK1
TNK2 = tested on: TNK2
TNNI3K = tested on: TNNI3K
TRKA = tested on: T1, TRKA
T1 construct: gene NTRK1

TRKB = tested on: TRKB
TRKC = tested on: T2, TRKC
T2 construct: gene NTRK3

TRPM6 = tested on: TRPM6
TSSK1B = tested on: TSSK1B
TSSK3 = tested on: TSSK3
TTK = tested on: TTK
TXK = tested on: TXK
[1] = tested on: TYK2(JH1domain-catalytic)
[2] = tested on: TYK2(JH2domain-pseudokinase)
TYRO3 = tested on: TYRO3
ULK1 = tested on: ULK1
ULK2 = tested on: ULK2
ULK3 = tested on: ULK3
VEGFR2 = tested on: T3, VEGFR2
T3 construct: gene KDR
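Also: KINOMEscan kinase panel screen.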

| SMILES | %Inh (TLK2) [%] | %Inh (TNIK) [%] | %Inh (TNK1) [%] | %Inh (TNK2) [%] | %Inh (TNNI3K) [%] | %Inh (TRKA) [%] | %Inh (TRKB) [%] | %Inh (TRKC) [%] | %Inh (TRPM6) [%] | %Inh (TSSK1B) [%] | %Inh (TSSK3) [%] | %Inh (TTK) [%] | %Inh (TXK) [%] | %Inh [1] [%] | %Inh [2] [%] | %Inh (TYRO3) [%] | %Inh (ULK1) [%] | %Inh (ULK2) [%] | %Inh (ULK3) [%] | %Inh (VEGFR2) [%] |
| --- | --- | --- | --- | --- | --- | --- | --- | --- | --- | --- | --- | --- | --- | --- | --- | --- | --- | --- | --- | --- |
| CN1c2ccc(NCc3ccc(F)cc3)cc2-c2c(cnn2C)S1(=O)=O | 0 | 38 | 35 | 0 | 2 | 0 | 0 | 2 | 0 | 0 | 0 | 0 | 0 | 0 | 12 | 16 | 0 | 0 | 0 | 4 |
| COc1ccc(CNC(=O)NC2CCN(c3ccnc(Nc4ccc(OC)cc4)n3)C2)cc1 (centres unmarked) [GSK1379727] | 0 | 0 | 0 | 12 | 0 | 0 | 0 | 47 | 0 | 13 | 5 | 18 | 0 | 37 | 46 | 0 | 0 | 0 | 9 | 0 |
| O=C(c1ccc(-c2cc(-c3c[nH]nc3-c3ccccn3)ccn2)cc1)N1CCOCC1 [GW812171] | 13 | 30 | 0 | 0 | 0 | 0 | 0 | 0 | 17 | 0 | 0 | 0 | 11 | 0 | 21 | 0 | 14 | 38 | 3 | 0 |
| [2H]C([2H])(c1cccc(C(F)(F)F)c1C)n1ccn2c(=O)nc(N3CCOCC3)cc12 [GSK2336394] | 0 | 0 | 4 | 7 | 0 | 0 | 0 | 0 | 53 | 0 | 14 | 0 | 0 | 71 | 13 | 0 | 0 | 0 | 8 | 0 |
| O=c1cc(N2CCOCC2)nc2n(Cc3cccc(Cl)c3Cl)c(C3CC3)nn12 [GSK2358994] | 0 | 10 | 0 | 5 | 0 | 1 | 0 | 0 | 0 | 0 | 0 | 0 | 7 | 11 | 0 | 35 | 0 | 10 | 0 | 0 |
| CCc1nc(-c2cccc(C)c2)c(-c2ccnc(NCc3ccccc3)c2)s1 | 0 | 24 | 0 | 0 | 0 | 0 | 0 | 0 | 0 | 22 | 1 | 12 | 0 | 0 | 0 | 0 | 0 | 8 | 0 | 0 |
| Fc1ccc(-c2ncn(CCCN3CCOCC3)c2-c2ccccn2)cc1 [SB-211742] | 0 | 0 | 24 | 0 | 0 | 0 | 0 | 0 | 0 | 0 | 0 | 0 | 5 | 0 | 0 | 8 | 0 | 0 | 0 | 0 |
| Nc1nccc(-c2c(-c3ccc(F)cc3)ncn2C2CCN(CC(F)(F)F)CC2)n1 [SB-236560] | 0 | 6 | 0 | 10 | 0 | 70 | 35 | 18 | 0 | 0 | 67 | 0 | 0 | 14 | 82 | 0 | 0 | 30 | 10 | 0 |
| COc1ccc(COc2cc(-n3cnc4ccccc43)sc2C(N)=O)cc1 [GSK1024304] | 0 | 51 | 8 | 3 | 0 | 0 | 0 | 19 | 4 | 0 | 17 | 6 | 20 | 4 | 0 | 0 | 15 | 0 | 0 | 0 |
| c1ccc(-c2cc(-c3c[nH]nc3-c3ccccn3)ccn2)cc1 [GW576604] | 0 | 72 | 0 | 1 | 89 | 54 | 25 | 0 | 11 | 3 | 2 | 0 | 0 | 13 | 26 | 0 | 0 | 0 | 0 | 0 |
| COc1cc2c(cc1OC[C@@H](O)CO)ncc1c3ccc(C#N)cc3[nH]c21 | 0 | 64 | 36 | 0 | 0 | 98.8 | 90 | 66 | 0 | 3 | 0 | 0 | 0 | 0 | 22 | 0 | 71 | 99.2 | 50 | 19 |
| c1ccc(-c2n[nH]cc2-c2ccnc3ccccc23)nc1 [GW271431] | 0 | 32 | 10 | 19 | 12 | 35 | 0 | 0 | 29 | 11 | 22 | 4 | 4 | 17 | 10 | 0 | 0 | 0 | 1 | 12 |
| COc1ccc(Nc2nccc(N3CCC(NC(=O)Nc4cccc(C(C)=O)c4)C3)n2)cc1 (centres unmarked) [GSK1379731] | 0 | 0 | 0 | 0 | 48 | 50 | 44 | 78 | 2 | 0 | 8 | 15 | 0 | 35 | 16 | 6 | 18 | 0 | 16 | 0 |
| O=C(NCCCN1CCOCC1)c1cccc(Nc2nccc(Nc3ccc(Oc4ccccc4)cc3)n2)c1 [GW663929] | 21 | 3 | 66 | 19 | 74 | 8 | 0 | 0 | 52 | 0 | 10 | 21 | 0 | 30 | 44 | 5 | 1 | 2 | 11 | 13 |
| NS(=O)(=O)c1cccc(-c2ccc3ncc(N4CCOCC4)nc3c2)c1 [GSK1535721] | 8 | 34 | 0 | 2 | 14 | 37 | 0 | 5 | 0 | 0 | 6 | 6 | 0 | 0 | 31 | 0 | 0 | 0 | 2 | 10 |
| O=C(Nc1n[nH]c2cc(-c3cccc(F)c3)ccc12)C1CC1 [SB-735464] | 0 | 72 | 9 | 0 | 0 | 4 | 2 | 38 | 7 | 0 | 9 | 21 | 14 | 1 | 10 | 0 | 2 | 12 | 29 | 12 |
